This passage reports activity change, negative = inhibition results from PubChem BioAssay AID652062 (Broad Institute, 2013).

In all, about 1,400 compounds went through this assay and about 1,100 (79%) were called active.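 The calls were made as follows: active = fitted half-maximal concentration of a falling signal no higher than twice the top valid dose in every test run; inconclusive = runs disagree, or flat partial inhibition, or poor fit; inactive = every run inactive: flat, wrong direction, or potency beyond limit.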 The set was probably picked from earlier hits. The list is a sample of the results. Measured potencies and affinities stand elsewhere.

The experiment is described as follows: inhibitors of clade B AD8 Env fusion, dose response, cell-based, cherry-pick (AID 652062). The following applies: HeLa-AD8 Env / CEM-CCR5 cell fusion, luciferase; at 35 µM (top of the series) unless noted.
On to `C[C@H]1CN([C@@H](C)CO)C(=O)Cc2cc(NS(=O)(=O)c3ccccc3)ccc2O[C@@H]1CN(C)Cc1ccc(Cl)c(Cl)c1`, for which the activity change, negative = inhibition was -28.9%.

In the case of `C[C@@H]1CN([C@H](C)CO)C(=O)c2cc(NS(=O)(=O)c3ccc(F)cc3)ccc2O[C@H]1CN(C)Cc1ccc(C(F)(F)F)cc1`, the activity change, negative = inhibition is -13.8%.

For the molecule `COc1ccccc1S(=O)(=O)N[C@H]1CC[C@H](CC(=O)N2CCN(C)CC2)O[C@H]1CO`, the activity change, negative = inhibition is -27.9%.

With `COc1ccc(-c2cn(CC[C@H]3CC[C@H](NS(=O)(=O)c4ccccc4C)[C@H](CO)O3)nn2)cc1`, the activity change, negative = inhibition was 2.4%.

On to `COc1ccc(S(=O)(=O)N[C@@H]2CC[C@@H](CC(=O)NCCc3ccncc3)O[C@@H]2CO)cc1`, for which the activity change, negative = inhibition is -13%.

As for `CNC[C@H]1Oc2c(NC(=O)Nc3ccc4c(c3)OCO4)cccc2C(=O)N([C@H](C)CO)C[C@@H]1C`, the activity change, negative = inhibition turned out to be 65.2%.

As to `COC(=O)[C@H](Cc1ccccc1)NC(=O)Cn1cnc(C(=O)Nc2ccc(C)c(C)c2)n1`, the activity change, negative = inhibition was determined as 23.2%.

Regarding `CCOc1ccccc1C(=O)NCC(=O)NNC(=O)CN(C)S(=O)(=O)c1ccc(Cl)cc1`, the activity change, negative = inhibition is -52.6%.

Turning to `Nc1c(S(=O)(=O)c2ccccc2)cnc2c(-c3ccc(F)cc3)cnn12`, the activity change, negative = inhibition was 63.4% [at 16 µM].

Consider `COc1ccc(OC)c(-c2cc(C(=O)Nc3c(C)nn(Cc4ccc(Cl)cc4)c3C)no2)c1`, for which the activity change, negative = inhibition was -43.8%.

Turning to `Cc1ccc2c(c1)c1c3n2CCN(CCC#N)C3CCC1` (stereo not given), the activity change, negative = inhibition was found to be 81.2%.

`N#C[C@@H]1[C@H](c2ccc(-c3ccccc3F)cc2)[C@@H](CO)N1C(=O)c1ccccn1`: the activity change, negative = inhibition is -32.3%.

For the molecule `N#C[C@H]1[C@@H](c2ccccc2/C=C/c2ccccc2)[C@@H](CO)N1S(=O)(=O)c1cccc(F)c1`, the activity change, negative = inhibition is 108%.

With `CCC(=O)N(C)C(c1ccccc1Cl)c1nnnn1-c1c(C)cccc1C` (stereo not given), the activity change, negative = inhibition came to 49.6%.

In the case of `Cc1ccc(S(=O)(=O)N(C)C)cc1NC(=O)C(C)N(C)CCOc1ccc(Cl)cc1` (stereo not given), the activity change, negative = inhibition is -21.5% [at 8 µM].

`COc1ccc(NC(=O)CN2CCC(C(N)=O)(N3CCCCC3)CC2)cc1`: the activity change, negative = inhibition is -10%.

In the case of `COCC(=O)N(C)C[C@H]1Oc2ncc(Br)cc2C(=O)N([C@H](C)CO)C[C@H]1C`, the activity change, negative = inhibition is 50.8%.

For `COCCCNC(=O)c1sc2ncnc(N3CCc4ccccc4C3)c2c1C`, the activity change, negative = inhibition is 60.7%.

Turning to `O=C(c1ccccc1)N1CCN(c2ncnc3sc4c(c23)CCC4)CC1`, the activity change, negative = inhibition is -54.4%.

In the case of `Cc1ccc(C2Oc3ccccc3C3=C2C(c2cccs2)n2ncnc2N3)cc1` (stereo not given), the activity change, negative = inhibition stood at 12.9%.

In the case of `CC(NNC(=S)N1CCCCCC1)c1ccc2ccccc2n1` (stereo not given), the activity change, negative = inhibition is -26.1%.

As to `CN1CC(c2ccccc2)C2(SC(=S)N(Cc3ccco3)C2=O)C12C(=O)Nc1ccccc12` (stereo not given), the activity change, negative = inhibition is -103%.

Turning to `CNC[C@H]1Oc2c(NC(=O)Nc3cccc4ccccc34)cccc2C(=O)N([C@H](C)CO)C[C@H]1C`, the activity change, negative = inhibition was 104%.

For `C[C@H]1CN([C@@H](C)CO)C(=O)c2cccc(NC(=O)c3ccncc3)c2O[C@@H]1CN(C)C(=O)Nc1cccc2ccccc12`, the activity change, negative = inhibition came to 63.7%.

Consider `O=C(NCc1cccc(F)c1)[C@@H]1[C@@H](CO)[C@@H]2Cn3c(ccc(-c4cccnc4)c3=O)[C@H]1N2CC1CC1`, for which the activity change, negative = inhibition amounted to 1.91%.

Turning to `NC(=S)c1ccc(OCCCc2ccccc2)cc1`, the activity change, negative = inhibition is 30.2%.

On to `O=C(C[C@@H]1C=C[C@@H](NC(=O)c2ccccc2)[C@H](CO)O1)NCc1ccc(Oc2ccccc2)cc1`, for which the activity change, negative = inhibition is -28.3%.

`C[C@@H]1CN([C@H](C)CO)C(=O)c2cccc(NS(=O)(=O)c3ccc(Cl)cc3)c2O[C@@H]1CN(C)Cc1ccc(Cl)c(Cl)c1`: the activity change, negative = inhibition is -25.6%.

Take `C[C@H]1CN([C@@H](C)CO)C(=O)c2cccc(NS(=O)(=O)c3ccc(Cl)cc3)c2O[C@@H]1CN(C)Cc1ccc(C(F)(F)F)cc1`: the activity change, negative = inhibition is 9.5%.

Regarding `CN(C)CC(=O)Nc1ccc2c(c1)[C@H]1C[C@@H](CC(=O)NCCc3ccccc3)O[C@H](CO)[C@H]1O2`, the activity change, negative = inhibition was found to be 14.9% [at 30 µM].

For the molecule `COc1cccc(S(=O)(=O)N[C@H]2CC[C@H](CC(=O)NCc3ccncc3)O[C@@H]2CO)c1`, the activity change, negative = inhibition worked out at 30.8%.

As for `Cc1ccc2c(c1)C(=C(C#N)C#N)CCN2`, the activity change, negative = inhibition came to 85.1%.

For `C[C@@H]1CN([C@H](C)CO)S(=O)(=O)c2ccc(-c3ccccc3)cc2O[C@@H]1CN(C)Cc1ccccc1`, the activity change, negative = inhibition is -17.9%.

On to `C[C@H]1CN([C@@H](C)CO)S(=O)(=O)c2ccc(-c3ccc(F)cc3)cc2O[C@H]1CN(C)Cc1cccc(F)c1`, for which the activity change, negative = inhibition is -95%.

With `C[C@H]1CN([C@@H](C)CO)S(=O)(=O)c2ccc(-c3cccc(C#N)c3)cc2O[C@H]1CN(C)Cc1cccc(F)c1`, the activity change, negative = inhibition was found to be 4.15%.

For `COc1cc(-c2cc(OC)c(O)c(OC)c2)cc(OC)c1O`, the activity change, negative = inhibition came out at 27.9%.

Turning to `CCc1nc(N2CCCCC2C)c2oc3ccccc3c2n1` (stereo not given), the activity change, negative = inhibition worked out at 131%.

With `CCc1nc(N2CCCCC2)c2oc3ccccc3c2n1`, the activity change, negative = inhibition was 16.4%.

Turning to `C=CCN1C(=S)CC(c2ccccc2)=Nc2ccccc21`, the activity change, negative = inhibition was 1.53%.

Turning to `C[C@H](CO)N1C[C@H](C)[C@@H](CN(C)Cc2ccncc2)Oc2cc(C3=CCCCC3)ccc2S1(=O)=O`, the activity change, negative = inhibition stood at 57.2% [at 15 µM].

Consider `C[C@@H]1CN([C@@H](C)CO)S(=O)(=O)c2ccc(C3=CCCC3)cc2O[C@@H]1CN(C)C(=O)C1CCOCC1`, for which the activity change, negative = inhibition is 50.5%.

For the molecule `COc1ccc(Nc2ncc(C(=O)N3CCN(c4ccc(F)cc4)CC3)c3ccccc23)cc1`, the activity change, negative = inhibition was 0.701%.

As for `COc1ccc2[nH]c3c(N4CCC(O)(c5cccc(C(F)(F)F)c5)CC4)ncnc3c2c1`, the activity change, negative = inhibition is -33.8%.

With `Cc1noc(C)c1S(=O)(=O)Nc1cccc2c1O[C@H](CN(C)Cc1ccc(C(F)(F)F)cc1)[C@H](C)CN([C@H](C)CO)C2=O`, the activity change, negative = inhibition turned out to be 36.8%.

`C[C@@H]1CN([C@@H](C)CO)C(=O)c2cccc(NS(=O)(=O)c3ccc(F)cc3)c2O[C@@H]1CN(C)Cc1ccc(C(F)(F)F)cc1`: the activity change, negative = inhibition was -35.8%.

In the case of `C[C@@H]1CN([C@H](C)CO)C(=O)c2cccc(NS(=O)(=O)c3ccc(F)cc3)c2O[C@@H]1CN(C)Cc1ccc(C(F)(F)F)cc1`, the activity change, negative = inhibition is -28.7%.

Take `COc1ccc(CCNC(=O)COC(=O)c2cccn2C)cc1`: the activity change, negative = inhibition is -11.1%.

`O=S(=O)(NCC[C@H]1CC[C@H](NS(=O)(=O)c2ccccc2Cl)[C@H](CO)O1)c1ccc(Cl)cc1`: the activity change, negative = inhibition is 67.6% [at 30 µM].

Turning to `O=S(=O)(NCC[C@@H]1CC[C@@H](NS(=O)(=O)c2ccccc2Cl)[C@H](CO)O1)c1ccc(Cl)cc1`, the activity change, negative = inhibition turned out to be 68.7%.

Consider `Cc1ccc2c(C)nc(Nc3nc(CSc4nnnn4-c4ccccc4)cc(=O)[nH]3)nc2c1`, for which the activity change, negative = inhibition is -21.8%.
